Among the data in PubChem BioAssay AID1851 (National Center for Advancing Translational Sciences (NCATS), 2009) are AC50 and activity, negative = inhibition values, retold here.

Molecules are shown by their SMILES. Where “and” joins values, the source holds several entries; their conditions need not be identical. Equal values may be shown once. Screen size: about 16,000 compounds; about 5,800 (36%) were called active. Another 23% or so got no clear call; they are omitted. The call rests on the fitted dose curve; in most records, active means well fitted curve in the direction sought with a large enough effect; inconclusive means small, poorly fitted or top-dose-only effect, or effect the other way; inactive means no such curve, though single readings can be large or run the other way. The list shows a part of the results.
On the % scale 0 is the no-effect control and ±100 the full control effect.

Cytochrome P450 2C19 (Homo sapiens), sequence (P33261 whole entry, looked up): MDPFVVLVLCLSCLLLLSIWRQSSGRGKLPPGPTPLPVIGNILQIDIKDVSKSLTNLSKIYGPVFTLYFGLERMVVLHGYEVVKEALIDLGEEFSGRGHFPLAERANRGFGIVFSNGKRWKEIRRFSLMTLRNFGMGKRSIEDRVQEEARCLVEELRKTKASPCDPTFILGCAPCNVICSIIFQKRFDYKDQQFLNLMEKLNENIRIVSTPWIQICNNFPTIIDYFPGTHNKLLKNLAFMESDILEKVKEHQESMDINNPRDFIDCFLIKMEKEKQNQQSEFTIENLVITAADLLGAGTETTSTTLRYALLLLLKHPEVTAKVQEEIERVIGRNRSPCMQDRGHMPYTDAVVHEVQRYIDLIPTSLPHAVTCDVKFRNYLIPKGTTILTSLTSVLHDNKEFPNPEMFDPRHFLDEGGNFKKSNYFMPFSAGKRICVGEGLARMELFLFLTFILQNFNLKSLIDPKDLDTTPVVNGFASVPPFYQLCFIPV

This experiment concerns the target Cytochrome P450 2C19 (Homo sapiens) (UniProt P33261). The experiment is described as follows: Cytochrome panel assay with activity outcomes. The following applies: recombinant CYP, pro-luciferin dealkylation, luminescence, p450-cyp2c19; series mostly up to 57.1 µM.
With `Cc1cccc(C(=O)NCN2CCN(c3ccccc3C#N)CC2)c1`, the AC50 result is “inactive”. Turning to `CC(C)CN1CCC2(CC1)CCN(C(=O)c1cccn1C)CC2`, the AC50 result was “inactive”. For `O=C(N/N=C/c1cccc(OC2CSC2)c1)c1ccccc1O`, the AC50 result is “inactive”. Same read-out and setting: to `FC(F)(F)c1nc2ccccc2nc1N/N=C/c1ccc(Cl)cc1` belongs 3.55 µM (active).

As for `Nc1ncnc(N(c2ccccc2)C2CCCCC2)c1[N+](=O)[O-]`, the AC50 entry was “inactive”. In the case of `CCCc1nnc(SCC(=O)N2C(C)CCCC2C)n1CCCOC` (centres undefined), the AC50 is 28.2 µM (active). Same read-out and setting: to `CCCCc1cc2ccccc2c(OCCN(C)C)n1` belongs “inactive”. On the same count and under the same terms, to `O=C1Cc2c([nH]c3ccc(Br)cc23)-c2ccccc2N1` belongs “inactive”. With `C=CCNC(=O)/C(=C\c1ccc2c(c1)OCO2)NC(=O)c1ccc(Br)cc1`, the AC50 is 8.91 µM (active). On the same count and under the same terms, to `Cn1c(SCC(=O)N/N=C/C=C\c2ccco2)nc2ccccc21` belongs 14.1 µM (active); to `N#C[C@H](c1ccccc1)N1CCCN([C@@H](C#N)c2ccccc2)C1c1ccccc1O` (some centres undefined), 0.251 µM (active). Take `O=C(Cc1ccccc1)NCCSCc1ccc(Cl)cc1`: the AC50 is 2.24 µM (active). For the compound `COC(=O)C(NS(=O)(=O)c1ccc(NC(C)=O)cc1)C(C)C` (centres undefined), the AC50 was 3.16 µM (active).

Turning to `CC1=C(C(N)=O)C(c2ccccn2)n2nc(SCc3ccccc3Cl)nc2N1` (centres undefined), the AC50 result is “inactive”. Same read-out and setting: as for `COCc1nnc(NC(=O)CSc2ccc(C)cc2)s1`, the figure is 3.55 µM (active). The same measure, in the same setting: as for `CCCCOc1ccc(C(=O)N/C(=C\c2cccc([N+](=O)[O-])c2)C(=O)OCCC)cc1`, the entry is “inactive”; as for `C(/C=C\c1ccccc1)=Nc1ccc2c(c1)Cc1ccccc1-2`, 3.98 µM (active). `CC(=O)c1ccc(NC(=O)C(Cc2ccccc2)NC(=O)c2ccco2)cc1` (centres undefined): the AC50 is 15.8 µM (active). The same measure, in the same setting: as for `C=CCN1CCc2c(cc(O)c(O)c2Br)[C@H](c2ccccc2)C1`, the entry is “inactive”. For `O=C1Nc2ccccc2C1=Nc1cccc2ncccc12`, the activity, negative = inhibition was 27.9% [at 11.4 µM] (inactive). `CO[C@@H]1/C=C\CC(=O)N[C@@H](C)C(=O)OC[C@H](NS(=O)(=O)c2ccc(C)cc2)[C@H](C)/C=C\CC(=O)OC[C@H]1C`: the activity, negative = inhibition was -0.432% [at 11.4 µM] (inactive).

Turning to `O=C(c1cc(-c2ccco2)on1)N1CCOCC1`, the AC50 entry is “inactive”. The same measure, in the same setting: as for `COc1ccccc1-c1ccc2ncnc(Nc3ccccc3)c2c1`, the figure is 5.01 µM (active); as for `Cc1ccc(NC(=O)NNS(=O)(=O)c2ccc(Br)cc2)cc1`, “inactive”; as for `O=c1c2ccccc2nnn1CSc1ccc2c(c1)OCCO2`, 1.12 µM (active). On to `CC(Oc1ccccc1)c1ccnn1S(=O)(=O)c1ccccc1` (centres undefined), for which the AC50 is 2 µM (active). The same measure, in the same setting: as for `Cc1ccc(C(=O)N2CCN(c3cc(=O)[nH]nc3-c3ccccc3)CC2)cc1`, the figure is 20 µM (active). As to `c1ccc2c(c1)C(=Nc1ccc(N=C3c4ccccc4-c4ccccc43)cc1)c1ccccc1-2`, the activity, negative = inhibition is -36.8% [at 11.4 µM] (inactive). Take `C1COC(NC(C2CC2)C2CC2)=N1`: the AC50 entry was “inactive”. Same read-out and setting: as for `O=[N+]([O-])c1cccc(-c2nc(-c3cccs3)c(-c3cccs3)[nH]2)c1`, the figure is 3.16 µM (active); as for `COc1ccc2c(=O)c(-c3ccccc3C)c(C)oc2c1`, 20 µM (active); as for `Cc1cccc(C(=O)NC2CCN(C(=S)NCc3ccco3)CC2)c1`, 28.2 µM (active). On the same count and under the same terms, as for `CCc1ccc(NC(=O)CSc2nc3cc(C(=O)OC)ccc3c(=O)n2Cc2ccco2)cc1`, the entry is “inactive”; as for `COc1ncc2nc(-c3ccc(F)cc3)c(=O)n(CCc3ccccc3)c2n1`, “inactive”. The same measure, in the same setting: to `CCCn1nc2cc(C(=O)NCCc3ccc(C)cc3)ccc2c1OCC` belongs 25.1 µM (active).

`COc1ccccc1CCn1c(=O)c(-c2cc(F)cc(F)c2)nc2cncnc21`: the AC50 is 1.58 µM (active).

In the case of `COC(=O)C/C=C\[C@@H](C)[C@@H]1C=C[C@H](OC(C)=O)[C@H](COC(C)=O)O1`, the activity, negative = inhibition is 16.3% [at 11.4 µM] (inactive).

As to `CCn1c(SCC(=O)Nc2sc3c(c2C(N)=O)CCC(C)C3)nnc1-c1ccco1` (centres undefined), the AC50 was 7.08 µM (active). Same read-out and setting: to `N[C@@H](C(=O)O)c1ccc(O)c(C(=O)O)c1` belongs “inactive”; to `COc1ccc(C(C(=O)NC2CCCC2)N(C(=O)c2snc(-c3ccc(F)cc3)c2N)c2ccccc2)cc1` (centres undefined), “inactive”. For `CCC(CC)C(=O)NCc1ccc2c(c1)cc(C)n2C`, the AC50 is 14.1 µM (active). Regarding `CN(C)CC[C@@H](c1ccccc1)c1ccccn1`, the AC50 entry is “inactive”.

Consider `Cc1ncc([N+](=O)[O-])n1CC(C)O` (centres undefined), for which the AC50 result is “inactive”. The same measure, in the same setting: to `Cc1ccc(NCC(=O)N/N=C\c2ccc([N+](=O)[O-])o2)cc1` belongs 8.91 µM (active); to `C[C@@](N)(C(=O)O)c1ccc(S(=O)(=O)O)cc1`, “inactive”; to `Nc1ccc(Sc2cnn(-c3ccccc3)c(=O)c2Cl)cc1`, 0.1 µM (active). Same read-out and setting: as for `O=C1c2ccccc2C2=Nc3ccccc3SC(c3ccccc3F)C12` (centres undefined), the figure is 1.58 µM (active); as for `O=C(c1ccco1)N1CCC2(CC1)CCN(c1ccc(-c3ccccc3)cc1)CC2`, “inactive”.

Consider `COc1ccc2[nH]cc(CCNc3cc(-c4ccoc4)ncn3)c2c1`, for which the AC50 is 5.01 µM (active). Consider `CCSc1nc2ccccc2n1C(=O)/C=C\c1ccc(OC)c(OC)c1`, for which the AC50 is 7.94 µM (active).

With `Cc1cccc(Oc2ncnc3onc(C)c23)c1C`, the AC50 was 5.01 µM (active).

As to `Fc1ccc(Cn2c(SCc3ccc(F)c(F)c3)nnc2C(F)(F)F)cc1`, the AC50 was 2.24 µM (active). Still for that read-out and setting: to `COc1ccc(C(=O)NCc2ccc(-c3nc4ccccc4s3)cc2)cc1` belongs 7.94 µM (active); to `CO[C@H]1C=CO[C@]2(C)Oc3c(C)c(O)c4c(O)c(c5c(c4c3C2=O)NC2(CCN(CC(C)C)CC2)N=5)=NC(=O)C(C)=CC=C[C@@H](C)[C@@H](O)[C@@H](C)[C@@H](O)[C@@H](C)[C@@H](OC(C)=O)[C@@H]1C`, “inactive”.

On to `Cc1ccc2nc(-c3ccc(NC(=O)c4ccc(N)cc4)c(S(=O)(=O)O)c3)sc2c1`, for which the activity, negative = inhibition was 0.214% [at 11.4 µM] (inactive). Consider `CCOc1ccc(C(=O)CCC(=O)O)cc1`, for which the AC50 result was “inactive”. Same read-out and setting: as for `CN(C)C(=O)c1ccc(-c2cncnc2N2CCNCC2)cc1`, the entry is “inactive”. Same read-out and setting: to `Cc1ccc(-c2nn(-c3ccccc3)cc2CSC(=N)N)cc1` belongs 8.91 µM (active). The same measure, in the same setting: to `Cc1noc(C)c1-c1ccc2ncnc(NCc3cccs3)c2c1` belongs 1.26 µM (active).

Consider `COc1ccc(-c2ccc3c(n2)CCCN3C[C@H](O)CN2CCCc3nc(-c4ccc(Br)cc4)ccc32)cc1`, for which the activity, negative = inhibition is 0.393% [at 11.4 µM] (inactive) and -39.5% [at 11.4 µM] (inactive).

Regarding `Cc1nn(Cc2ccc(Cl)cc2)c(C)c1NC(=O)Cn1nc([N+](=O)[O-])c(Cl)c1C`, the AC50 entry was “inactive”. The same measure, in the same setting: to `O=C(CCN1CCc2ccccc2C1)Nc1ccc(F)cc1` belongs 7.94 µM (active); to `CN=c1nc(-c2ccccc2)n(-c2ccccc2)s1`, 3.16 µM (active); to `C1CNCCOCCNCCN1`, “inactive”. Same read-out and setting: to `CC(=O)N(CC(O)CN(C(C)=O)c1c(I)c(C(=O)NC[C@@H](O)CO)c(I)c(C(=O)NC[C@@H](O)CO)c1I)c1c(I)c(C(=O)NC[C@@H](O)CO)c(I)c(C(=O)NC[C@@H](O)CO)c1I` belongs “inactive”; to `Cc1nc(N=Nc2cc(S(=O)(=O)O)ccc2S(=O)(=O)O)c(COP(=O)(O)O)c(C=O)c1O`, “inactive”. On to `N#[N+]c1ccc(Nc2ccccc2)cc1`, for which the activity, negative = inhibition is 23.3% [at 11.4 µM] (inactive). Turning to `Cc1ccc(C(=O)Nc2cc(Cl)ccc2OC(=O)c2ccc(C)cc2)cc1`, the AC50 was 11.2 µM (active). For `CN1CC(c2ccccc2)C2(COc3ccccc3C2=O)C12C(=O)Nc1ccccc12` (centres undefined), the AC50 is 1.12 µM (active). Still for that read-out and setting: as for `COc1ccc(C(=O)NC(=S)NCc2ccccc2)cc1`, the figure is 5.01 µM (active). For `Cc1nnc(-c2cnn(-c3ccccc3)c2N)n1Cc1ccc(F)cc1`, the AC50 was 17.8 µM (active).

Turning to `CCOc1ccc(OCc2ccc(C(=O)N3CCc4ccccc4C3)o2)cc1`, the AC50 is 5.62 µM (active). The same measure, in the same setting: to `Cn1cccc1C(=O)N1CCC2(CC1)CCN(c1ccncc1)CC2` belongs “inactive”; to `Cc1ccc(C(OC(=O)c2ccco2)C(=O)NC2CCCCC2)cc1` (centres undefined), 17.8 µM (active); to `CCOC(=O)c1cnc(-c2ccccc2)nc1Oc1ccccc1`, 14.1 µM (active). As for `COC(=O)C/C=C\[C@@H](C)[C@@H](/C=N\OC[C@@H](O)COCc1ccco1)NS(=O)(=O)c1ccc(C)cc1`, the activity, negative = inhibition is -9.48% [at 11.4 µM] (inactive). Still for that read-out and setting: as for `O=C(O)/C=C\C(=O)Nc1ncn[nH]1`, the figure is 10.9% [at 11.4 µM] (inactive). Turning to `COC(=O)N1CCC2(CC1)CN(c1ccccc1)C2`, the AC50 is 6.31 µM (active). Same read-out and setting: to `C[C@H](N)CCCC(C)(C)O` belongs “inactive”. Same read-out and setting: to `OCCN1CCOCCOCCN(CCO)CCN(CCO)CC1` belongs “inactive”. Same read-out and setting: as for `Cc1ccc(Nc2nc(-c3sc(NC(=O)c4cccc(Cl)c4)nc3C)cs2)cc1`, the figure is 1.41 µM (active).

`N#Cc1cc(-c2ccc(Cl)cc2)cnc1Sc1ccccc1`: the AC50 is 4.47 µM (active). As for `CN(C)c1ncc2nc(-c3cc(F)cc(F)c3)c(=O)n(Cc3ccc(F)cc3)c2n1`, the AC50 result is “inactive”. Same read-out and setting: as for `COc1ccc(-n2c(=O)c(CCc3ccccc3)nc3cnc(OC)nc32)cc1`, the figure is 6.31 µM (active); as for `Cc1ccc(NC(=S)NC2CCCC2)cc1`, 3.55 µM (active); as for `CCOc1ccc(C(=O)CN2CCN(S(=O)(=O)c3ccc(F)cc3)CC2)cc1`, 7.08 µM (active). As to `CC(C)N(CC(=O)O)CC(=O)O`, the activity, negative = inhibition is -17.1% [at 11.4 µM] (inactive).

`O=C(NCCc1ccccn1)c1cc(C(=O)C2CCCCC2)c[nH]1`: the AC50 result was “inactive”. Still for that read-out and setting: as for `Oc1ccc2ccccc2c1CN(Cc1c(O)ccc2ccccc12)C1CCCCC1`, the figure is 1 µM (active); as for `COC(=O)c1cc(OC)c(OC)cc1NC(=O)CSc1ccccc1`, 3.16 µM (active); as for `COc1ccc(-c2cc(CNC(C)=O)on2)cc1`, “inactive”. Still for that read-out and setting: to `Cc1ccccc1OCC(=O)N/N=C1\CCOc2c(C)cccc21` belongs “inactive”; to `CCC(C)(C)n1nnnc1C(C(C)C)N(Cc1ccco1)Cc1cc2cc3c(cc2[nH]c1=O)OCO3` (centres undefined), 10 µM (active); to `CC1=C(C(=O)Nc2cccnc2)C(c2cccnc2)n2nc(-c3cccs3)nc2N1` (centres undefined), 11.2 µM (active). Still for that read-out and setting: to `O=C1OC2CC3CC1CC(O)(C3)C2` (centres undefined) belongs “inactive”; to `CCCC1(C(=O)OC)C=C2C(=C(c3ccccc3)C(=O)C2C)CN1` (centres undefined), 7.94 µM (active). Take `c1c[nH]c(CN2CCN(Cc3ncc[nH]3)CC2)n1`: the activity, negative = inhibition is -25.8% [at 11.4 µM] (inactive). Regarding `CS(=O)(=O)N1CCC2(CC1)CN(Cc1cc(C(F)(F)F)cc(C(F)(F)F)c1)C2`, the AC50 result was “inactive”. On the same count and under the same terms, to `c1ccc(SCc2nc3ccccc3[nH]2)cc1` belongs 1.41 µM (active).
